The sample as a whole holds a higher share of hits than the screen did.
HT1080 IDH1KD tx – qHTS for induction of synthetic lethality in tumor cells producing 2HG: qHTS for the HT-1080-IDH1KD cell line | AID 686971, 2013 | hit rate 2% among 360,000 | Potency, µM (doses to about 46.1 µM), for the others: at the highest dose activity, negative = toxicity, actives largely listed as cytotoxic | HT-1080 IDH1 knockdown viability, ATP luminescence, 48 h;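 note: potency is the fitted concentration of half-maximal effect; 0% = DMSO wells and -100% = cell-free medium wells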
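Assay cells: HT-1080 with IDH1 knockdown, 750 per well, RPMI/5% FBS. Exposure: 48 h at 37 °C following 2 h pre-incubation. Read: CellTiter-Glo luminescence; fitted concentration-response, curve class assigned.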
DT40 TDP1 no CPT – qHTS for Inhibitors of human tyrosyl-DNA phosphodiesterase 1 (TDP1): qHTS in cells in absence of CPT | DT40 Tdp1-/- hTDP1 cells, no CPT, ATP luminescence, 48 h | hit rate 15% among 420,000 | Potency, µM (top dose mostly 46.2 µM), for the others: at the top dose activity change, negative = growth inhibition, hits mostly inhibitors | AID 686978, 2013; note: potency is the fitted concentration of half-maximal effect; nearly all actives have a fitted effect of over 55% in size
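Luminescent ATP content (CellTiter-Glo) served as the growth readout. Knockout chicken DT40 cells expressing human TDP1 were exposed to compounds without camptothecin for a minimum 48 hr at 37 °C.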
IL1B secr inh – qHTS for Inhibitors of Inflammasome Signaling: IL-1-beta AlphaLISA Primary Screen | hit rate 4.7% among 360,000 | THP-1 LPS/ATP IL-1B secretion, AlphaLISA, 16 h; hits give low values | activity change, % at 57.5 µM; in the data active = activity change below about -50%; inconclusive = mostly about -30% to -49%
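THP-1 cells pretreated 1 hr with compounds (up to 57.5 uM final), then stimulated with LPS (250 ng/mL final) plus ATP (1.25 mM final); secreted IL-1B measured by AlphaLISA after 16 hr, decreased signal indicating inhibition.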
DT40 TDP1 CPT – qHTS for Inhibitors of human tyrosyl-DNA phosphodiesterase 1 (TDP1): qHTS in cells in presence of CPT. chicken DT40 Tdp1-/-;hTDP1 cells + 20 nM CPT, ATP luminescence, 48 h. Potency, µM (titrated, usually from 46.2 µM), for inactives: at the highest dose activity change, negative = growth inhibition, hits mostly inhibitors. hit rate 12% among 420,000; note: potency is the fitted concentration of half-maximal effect; nearly all actives have a fitted effect of over 55% in size
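Cell growth measured by CellTiter-Glo luminescence after a minimum 48 h, 37 C compound exposure with 20 nM CPT in Tdp1-knockout DT40 cells stably expressing hTDP1, seeded 400/well; qHTS titration format.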
HT1080-NT tox – qHTS for induction of synthetic lethality in tumor cells producing 2HG: qHTS for the HT-1080-NT fibrosarcoma cell line. HT-1080-NT fibrosarcoma viability, CellTiter-Glo ATP luminescence, 48 h. Potency, µM (doses to about 46.1 µM), without a hit: at the top dose activity, negative = less viability, hits mostly cytotoxic. hit rate 1.6% among 360,000. AID 686970, 2013;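 note: NT is the 2HG producing partner of a matched IDH1 knockdown line; potency is the fitted concentration of half-maximal effect; 0% = DMSO-treated cells and -100% = media-only wells without cells; nearly all actives have a fitted effect of over 55% in size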
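Viability by CellTiter-Glo luminescence after 48 h compound exposure at 37C of HT-1080-NT cells (750/well, RPMI, 5% FBS). % activity scaled between DMSO wells and medium-only wells, then curve-fitted and categorized by curve class.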
ALOX12 inh – Primary qHTS assay for inhibitors of human arachidonate 12S-lipoxygenase (ALOX12): Round 2 | purified 12hLO, xylenol orange hydroperoxide absorbance | Polyunsaturated fatty acid lipoxygenase ALOX12 (Homo sapiens), P18054 | Potency, µM (doses to about 108 µM), for inactives: at the highest dose activity change, negative = inhibition, usual class: inhibitors | hit rate 1.1% among 580,000; note: potency is the fitted concentration of half-maximal effect
Target sequence (P18054 whole entry, looked up): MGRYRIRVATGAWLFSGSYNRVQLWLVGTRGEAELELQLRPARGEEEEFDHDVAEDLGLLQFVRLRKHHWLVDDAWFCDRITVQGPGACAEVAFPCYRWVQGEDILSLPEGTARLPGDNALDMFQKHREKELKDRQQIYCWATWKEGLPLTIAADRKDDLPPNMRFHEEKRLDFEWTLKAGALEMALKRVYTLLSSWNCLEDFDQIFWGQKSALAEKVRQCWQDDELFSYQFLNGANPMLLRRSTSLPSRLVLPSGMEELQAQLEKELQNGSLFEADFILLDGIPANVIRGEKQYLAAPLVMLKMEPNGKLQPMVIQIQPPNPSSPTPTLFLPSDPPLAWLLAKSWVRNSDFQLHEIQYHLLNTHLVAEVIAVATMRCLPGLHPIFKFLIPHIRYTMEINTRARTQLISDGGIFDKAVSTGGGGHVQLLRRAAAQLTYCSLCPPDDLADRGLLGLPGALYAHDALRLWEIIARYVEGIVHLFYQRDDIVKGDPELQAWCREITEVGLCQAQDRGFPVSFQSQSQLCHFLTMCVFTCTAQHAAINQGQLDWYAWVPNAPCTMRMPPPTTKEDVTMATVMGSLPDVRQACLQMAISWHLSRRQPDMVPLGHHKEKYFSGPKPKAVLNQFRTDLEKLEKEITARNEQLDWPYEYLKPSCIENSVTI
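Hydroperoxide product was detected by ferrous iron/xylenol orange as the 573 to 405 nm absorbance ratio. Arachidonic acid at 40 uM (final) was turned over for 30 min at room temperature by 150 nM human 12hLO, pH 7.0 Hepes buffer, after 15 min compound preincubation.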
* marks the source's active call; other numbers are inactive results; i = inactive; ? = inconclusive; · = no result shown; [ ] = another dose, or the depositor's remark. Unless noted, calls come from the whole dose curve; as a rule, active = well fitted curve in the direction sought with a large enough effect; inconclusive = small, poorly fitted or top-dose-only effect, or another doubt; inactive = no such curve, though single readings can be large; an effect the other way counts as inactive or inconclusive. Unless noted, % is set by controls: 0 for no effect and ±100 for the full control effect.

SMILES | HT1080 IDH1KD tx | DT40 TDP1 no CPT | IL1B secr inh | DT40 TDP1 CPT | HT1080-NT tox | ALOX12 inh
CCCN(CC1CC1)c1oc(-c2ccc(F)cc2)nc1C#N | · | · | · | · | · | -13.9%
CC(C)Cc1nc2nccc(-c3ccccn3)n2n1 | · | · | · | · | · | 33.7%
CC(=O)NC[C@H]1CCN(S(=O)(=O)c2cccc(C#N)c2)C[C@H]1N(C)C | · | · | · | · | · | 21.1%
O=S1(=O)CC(N2CCN(Cc3ccccc3F)CC2)CN1Cc1cn(Cc2cccc(Cl)c2)nn1 (stereo unspecified) | -9.3% | 20.6µM* | -7.1 | ? | -3.0% | -28.7%
CCOc1ccc(/C=N/NC(=O)c2ccccc2Cl)cc1CN1CC2CC(C1)c1cccc(=O)n1C2 (stereo unspecified) | -19.1% | ? | -3.6 | ? | -27.7% | 1.3%
C=C1C=C(C(F)F)n2ncc(C(=O)Nc3cccc(CC)c3)c2N1 | · | -13.6% | · | -1.0% | · | ·
O=C(Cn1sc2ccccc2c1=O)Nc1ccc(F)cc1 | ? | 2.06µM* | -104.3* | 2.91µM* | ? | -111.1%
O=C(c1ccco1)N1CCN(c2nc3ccc(Cl)cc3s2)CC1 | · | 23.1µM* | · | ? | · | ?
COc1cc(C(=O)NCC(=O)N2CCN(S(=O)(=O)c3cc(C)ccc3C)CC2)cc(OC)c1OC | 6.51µM* | 3.66µM* | 91.1 | 5.8µM* | 7.31µM* | 0.8%
O=C(CCNC(=O)N1CCN(C(=O)c2cc3ccccc3[nH]2)CC1)NC1CC1 | · | · | · | · | · | 9.1%
O=C(Cc1ccccc1)Nc1ncccc1Cl | 18.7% | ? | · | 8.9% | 3.3% | -20.9%
CN1CCN(C(=O)c2cc3c(c(-c4cccc(Br)c4)n2)[C@H](CCO)N(S(=O)C(C)(C)C)C3)CC1 (stereo partly specified) | 15.5% | -3.4% | 21.7 | -20.7% | ? | 1.8%
O=C(CN(CCc1ccccc1)S(=O)(=O)c1ccc(Br)cc1)NCc1ccc(Cl)cc1 | · | -10.6% | · | -18.2% | · | 4.47µM*
Cc1ccc(C(=O)OC(C)C(=O)NC2CCCCC2C)cc1S(=O)(=O)N1CCCCC1 (stereo unspecified) | -0.5% | ? | 23.3 | 18.4µM* | 12.5% | i
N#CCC(=O)N/N=C/c1cccc(Oc2ccccc2)c1 | -15.7% | -12.0% | 16.2 | 0.2% | -12.8% | -1.5%
COc1ccccc1NC(=O)Cn1c(CCC(=O)O)ccc1-c1ccc(C)cc1 | 9.3% | -25.9% | 13.8 | -0.1% | 9.7% | 1.5%
CCCNC(=S)Nc1ccccc1 | 13.3% | 7.9% | 21.4 | 9.7% | 8.3% | -1.6%
Cc1ccc(/C=C2\CCC3=C2OC(N)=C(C#N)C3c2ccc(C)cc2)cc1 (stereo unspecified) | 13.3% | 6.51µM* | -69.9* | 4.61µM* | -5.1% | ·
Cc1csc2c(N3CCN(C(=O)Nc4ccc(Cl)c(Cl)c4)CC3)ncnc12 | ? | 20.6µM* | -78.5* | ? | -24.7% | ?
O=C(O)[C@H]1C[C@@H](C(=O)NCc2ccncc2)CN(C(=O)C2CC2)C1 | · | · | · | · | · | 43.2%
C=CCN1CCc2cc(O)c(O)cc2[C@H](c2ccccc2)C1 | · | 26.6µM* | · | ? | · | ?
O=[N+]([O-])c1cc(S(=O)(=O)Nc2ccccc2)ccc1N/N=C/c1c(F)c(F)c(F)c(F)c1F | · | · | · | · | · | -0.3%
O=C(CSc1ccc2nc(-c3ccccc3)cn2n1)Nc1ccccc1C(F)(F)F | · | ? | · | -25.7% | · | -49.4%
NC(=NCc1ccccc1)NN=Cc1ccnc2ccccc12 | ? | ? | -110.2* | 20.6µM* | ? | 12.6µM*
O=C(Cc1cn2ccsc2n1)N1CCCn2nc(C(O)C3CC3)cc2C1 (stereo unspecified) | · | · | · | · | · | 44.7µM*
SMILES | HT1080 IDH1KD tx | DT40 TDP1 no CPT | IL1B secr inh | DT40 TDP1 CPT | HT1080-NT tox | ALOX12 inh
Cc1cnccc1NCCNc1ncncn1 | · | · | · | · | · | 28.9%
Cc1cccc(CN2CCN(C3CN(Cc4cn(Cc5ccc(Cl)cc5)nn4)S(=O)(=O)C3)CC2)c1 (stereo unspecified) | 1.7% | 20.6µM* | -18.2 | 18.4µM* | 1.0% | ?
C[S+](=O)([O-])N1Cc2ccccc2CC12CN(C(=O)Nc1ccccc1)C2 | · | · | · | · | · | 51.5%
O=C(CCC1CCCC1)Nc1ccc(C(=O)NCc2cccnc2)cc1 | 6.51µM* | ? | -10.6 | 14.6µM* | 5.17µM* | -17.7%
O=C(/C(=C\c1cccc(Cl)c1)c1nc2ccccc2o1)c1ccccc1 | · | · | · | · | · | 10.4%
COc1cc(-c2nnc3sc(Cc4ccc(Cl)cc4)nn23)cc(OC)c1OC | · | 9.2µM* | -9.2 | 11.6µM* | · | ?
COc1cccc(Nc2nc(-c3cccs3)nc3ccccc23)c1 | ? | 23.1µM* | -57.8* | ? | 16.4µM* | 2.4%
CCOc1ccc(CCN2C(=O)C(=O)N([C@@H](Cc3ccccc3)CN3CCC[C@H]3CN3C(=O)C(=O)NC[C@@H]3Cc3ccc(O)cc3)C[C@@H]2Cc2ccc(O)cc2)cc1 | -5.2% | ? | -60.1* | ? | -9.4% | ?
COc1cc(NC(=O)c2ccno2)cc(C(=O)Nc2cccc(C(F)(F)F)c2)c1 | -5.7% | 16.4µM* | -5.6 | ? | -10.1% | -20.7%
CCc1ccc(S(=O)(=O)Nc2ccc(-c3ccc(N4CCCC4)nn3)cc2)cc1 | · | -15.3% | · | -21.8% | · | -11.4%
Cc1[nH]c2ccccc2c1C1N2CC3(C)CN1CC(C)(C2)C3=O (stereo unspecified) | · | -13.5% | · | -14.6% | · | 0.0%
CC1(C)CC(NC(=O)COc2ccc(Cl)cc2Cl)CC(C)(C)N1 | -2.2% | -12.9% | ? | -13.3% | -10.6% | -2.5%
CCCSc1ncc(Cl)c(C(=O)Nc2sc3c(c2C(=O)NCCCOC)CCCC3)n1 | · | 11.2µM* | · | 12.6µM* | · | ·
COc1cc(NC(=O)c2csc(-c3ccncc3)n2)cc(C(=O)Nc2cccc(C(F)(F)F)c2)c1 | -27.3% | 4.61µM* | -15.2 | 8.2µM* | -20.0% | -17.8%
COc1ccc(NC(=O)C2Cc3c(-c4ccc(NC(C)=O)cc4)ccnc3O2)cn1 (stereo unspecified) | ? | 11.6µM* | -22.2 | 8.2µM* | ? | ?
